{"source": "PubChem BioAssay AID463173", "about": "(ICCB-Longwood Screening Facility, Harvard Medical School, 2010)", "note": "The campaign covered roughly 52,000 compounds. About 4,300 (8.3%) were called active. This is one part of a sample in which actives are shown more often than they occur. Unmarked numbers belong to inactive results. No stated cut-off is given here; in the data, active means survival mostly below about 52% (no sharp cut-off); inactive means mostly above about 56%.", "data": [{"tested_on": "DeltatarO mutant", "assay": "growth inhibition of S. aureus wild type versus tarO mutant, primary screen, teichoic acid synthesis inhibitors, RN4220, OD600 (AID 463173)", "conditions": "OD600, 18 h, stronger effect = lower value, screened at 18.75 µg/mL (by protocol)", "values": [{"smiles": "Cc1cc(C)c(NC(=O)CSc2ccc(-c3sc(-c4ccccc4)nc3C)nn2)c(C)c1", "survival": "33%"}, {"smiles": "Cc1nnc2c(N3CCN(c4ccccc4F)CC3)nc3ccc(C(=O)c4ccccc4)cc3n12", "survival": "93%"}, {"smiles": "CCCN(c1ccc(C(C)C)cc1)S(=O)(=O)c1ccc2c(c1)oc(=O)n2CC(=O)OCC", "survival": "73%"}, {"smiles": "O=C(Nc1nnc(S(=O)(=O)N2CCOCC2)s1)c1ccccc1Cl", "survival": "79%"}, {"smiles": "Cc1cc(-c2nc3ncccc3o2)ccc1NC(=O)c1ccc(Cl)cc1", "survival": "76%"}, {"smiles": "CC(C)CCNC(=O)c1ccc2c(c1)NC(=O)C(CS(=O)(=O)Cc1ccc(F)cc1)N2", "note": "(stereo not drawn)", "survival": "80%"}, {"smiles": "Cc1ccc(NC(=O)c2cc(-c3cccs3)nc3ccccc23)c(C)c1", "survival": "57% (active)"}, {"smiles": "COc1ccc2oc(-c3cccc(F)c3)cc(=O)c2c1", "survival": "99%"}, {"smiles": "CCCc1ccc(OC(C)c2nc(-c3ccc(-n4cccc4)cc3)no2)cc1", "note": "(stereo not drawn)", "survival": "52% (active)"}, {"smiles": "CCOC(=O)c1c(-c2ccc(C)cc2)csc1NC(=O)c1cc(=O)c2ccc(C)cc2o1", "survival": "109%"}, {"smiles": "Cc1ccc(NC(=O)Cc2coc3ccc(C(C)C)cc23)cc1Cl", "survival": "37% (active)"}, {"smiles": "COc1ccc(-c2noc(CN3CCN(c4cccc(Cl)c4)CC3)n2)cc1", "survival": "13% (active)"}, {"smiles": "COc1ccc(-c2csc(N(CC(C)C)C(=O)c3cccs3)n2)cc1", "survival": "76%"}, {"smiles": "COc1ccc(NC(=O)c2ccco2)cc1NC(=O)c1c(OC)cccc1OC", "survival": "51%"}, {"smiles": "Cc1cccc(Cn2cc(S(=O)(=O)c3cccc(C)c3)c(=O)c3cc(F)c(N4CCOCC4)cc32)c1", "survival": "76%"}, {"smiles": "CC(C)OCCCn1c(SCC(=O)c2ccccc2)nc2c(sc3ccccc32)c1=O", "survival": "88%"}, {"smiles": "CCc1cccc(OCC(=O)Nc2ccc(S(=O)(=O)Nc3ncccn3)cc2)c1", "survival": "43% (active)"}, {"smiles": "CCc1ccc(-n2c(SCC(=O)NC(C)CC)nc3n[nH]c(C)c3c2=N)cc1", "note": "(stereo not drawn)", "survival": "122%"}, {"smiles": "COc1c(Cl)cc(C(=O)Nc2cccc(-c3nc4ccccc4[nH]3)c2)cc1Cl", "survival": "15% (active)"}, {"smiles": "COc1ccc(N2CCN(c3oc(-c4ccc(COc5cccc(C)c5)o4)nc3C#N)CC2)cc1", "survival": "102%"}, {"smiles": "CCC(C)OC(=O)/C(C#N)=C/c1ccc(-c2ccc(Br)cc2)o1", "note": "(stereo not drawn)", "survival": "43% (active)"}, {"smiles": "CCn1cc(C(=O)N2CCN(c3ccc(C)cc3)C(C)C2)c(=O)c2cc(S(=O)(=O)N3CCCC3)ccc21", "note": "(stereo not drawn)", "survival": "87%"}, {"smiles": "COc1ccccc1CNC(=O)C(NS(=O)(=O)c1ccc2c(c1)CCN2C(C)=O)C(C)C", "note": "(stereo not drawn)", "survival": "79%"}, {"smiles": "Cc1cn2c(=O)cc(COC(=O)c3ccc(NC(=O)c4ccccc4C)cc3)nc2s1", "survival": "101%"}, {"smiles": "CC(=O)c1ccc(NC(=O)CCn2nc(C)c(S(=O)(=O)N3CCC(C)CC3)c2C)cc1", "survival": "-5% (active)"}, {"smiles": "Cc1nc(-c2ccccc2)sc1-c1ccc(SCC(=O)NCc2ccc(F)cc2)nn1", "survival": "53%"}, {"smiles": "Cc1ccc(N2CCN(S(=O)(=O)c3nnc(NC(=O)c4cccc(F)c4)s3)CC2)cc1", "survival": "57%"}, {"smiles": "CSc1ccc(C2c3c(oc4ccc(F)cc4c3=O)C(=O)N2c2ccc(C)cn2)cc1", "note": "(stereo not drawn)", "survival": "81%"}, {"smiles": "Nc1c(-c2nc(-c3ccc(F)cc3)cs2)c2ccccn2c1C(=O)c1ccc2c(c1)OCO2", "survival": "89%"}, {"smiles": "COc1ccc(NC(=O)c2ccco2)cc1NC(=O)c1cccc(C)c1OC", "survival": "37% (active)"}, {"smiles": "Oc1c(C(Nc2ccccn2)c2ccccc2F)ccc2cccnc12", "note": "(stereo not drawn)", "survival": "102%"}, {"smiles": "CCc1cccc(C)c1NS(=O)(=O)c1ccc2c(c1)CC(C)N2C(=O)C1CC1", "note": "(stereo not drawn)", "survival": "88%"}, {"smiles": "COc1ccc(C(=O)N2CC(C)CC(C)C2)cc1", "note": "(stereo not drawn)", "survival": "98%"}, {"smiles": "COc1ccc(-n2nc3ccc(NC(=O)c4c(OC)cccc4OC)cc3n2)cc1", "survival": "135%"}, {"smiles": "N#C/C(=C/c1ccc(Cl)cc1)c1nc(-c2ccc(Br)cc2)cs1", "survival": "65%"}, {"smiles": "Cc1cc(C)nc(NC(=O)COc2ccc(Br)cc2)n1", "survival": "84%"}, {"smiles": "CCOc1ccc(NC(=O)c2c(NC(=O)c3cccs3)sc3c2CCC(C(C)(C)C)C3)cc1", "note": "(stereo not drawn)", "survival": "67%"}, {"smiles": "COc1ccc(C(=O)Nc2ccccc2-c2nc3ccccc3s2)c(OC)c1", "survival": "102%"}, {"smiles": "Oc1cccc(-c2nc3ncccn3c2Nc2cccc(C(F)(F)F)c2)c1", "survival": "62%"}, {"smiles": "CCOCCCNC(=O)c1c(NC(=O)c2nc(SC)ncc2Cl)sc2c1CCCC2", "survival": "64%"}, {"smiles": "COc1ccc(-n2nc3c(N4CCCC(C(=O)NCc5ccccc5C)C4)nnc(C)c3c2C)cc1", "note": "(stereo not drawn)", "survival": "90%"}, {"smiles": "Cc1ccccc1-c1nc(CS(=O)(=O)CC(=O)Nc2c(C)cccc2C)c(C)o1", "survival": "92%"}, {"smiles": "CCNC(=O)C1CCCN(c2nn3cc(-c4ccc(C)cc4)nc3s2)C1", "note": "(stereo not drawn)", "survival": "74%"}, {"smiles": "COc1ccc(C)cc1NC(=O)C1CCN(S(=O)(=O)Cc2ccccc2)CC1", "survival": "67%"}, {"smiles": "Cc1cc(C)c(NC(=O)CSc2nc3ccncc3[nH]2)c(C)c1", "survival": "119%"}, {"smiles": "COc1ccc(CCCc2nnc(SCC(=O)Nc3ccc(F)cc3)o2)cc1C", "survival": "89%"}, {"smiles": "CC1CCN(C(=O)c2cccc(Cl)c2)CC1", "survival": "93%"}, {"smiles": "CCOC(=O)c1c(-c2ccccc2)csc1NC(=O)c1nc(SCC)ncc1Cl", "survival": "87%"}, {"smiles": "Cc1ccc(NS(=O)(=O)c2ccc3c(c2)N(C)C(=O)CC(=O)N3C)cc1Cl", "survival": "72%"}, {"smiles": "O=C(CN1C(=O)C2(SCC(=O)N2c2ccc(F)c(F)c2)c2ccccc21)Nc1ccccc1F", "note": "(stereo not drawn)", "survival": "94%"}, {"smiles": "COc1ccc(CCNC(=O)c2cc(=O)c3c(C)cc(C)cc3o2)cc1OC", "survival": "57%"}, {"smiles": "COc1ccc(OCC2c3cc(OC)c(OC)cc3CCN2C(=O)c2c(F)cccc2F)cc1", "note": "(stereo not drawn)", "survival": "112%"}, {"smiles": "Cc1nnc(NCc2ccccc2)c2c1nnn2Cc1ccccc1Cl", "survival": "92%"}, {"smiles": "Cc1ccc(NC(=S)N(Cc2ccco2)Cc2cc3cc(C)c(Cl)cc3[nH]c2=O)cc1", "survival": "82%"}, {"smiles": "Cc1cc(C(=O)NCc2ccccc2Cl)c2c(C)nn(-c3cccc(F)c3)c2n1", "survival": "68%"}, {"smiles": "COc1ccc(CN2COc3ccc4c(-c5ccc(OC)cc5)cc(=O)oc4c3C2)cc1", "survival": "65%"}, {"smiles": "Cc1ccc(-c2nc3n(n2)C(=O)CC(c2ccc(C)cc2)S3)cc1", "note": "(stereo not drawn)", "survival": "90%"}, {"smiles": "COc1cc(OC)c(-c2cc(C(=O)NCc3ccc(F)cc3)c3c(-c4ccccc4)[nH]nc3n2)cc1OC", "survival": "98%"}]}]}
